High-throughput results: PubChem BioAssay, Sanford-Burnham Center for Chemical Genomics
Peg3 promoter: Peg3 promoter-driven luciferase inhibitors, primary screen, cell-based, HeLa, luciferase luminescence; HeLa PEG-Prom luciferase reporter, overnight; inhibition, % at 20 µM; hit rate 1.7% among 360,000; AID 588405, 2011;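 active means inhibition of at least 50% at 20 µM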
CF NFkB block: inhibitors of PAF-induced NF-kB signaling, primary screen, cell-based, GFP fluorescence, uHTS; hit rate 0.86% among 360,000; inhibition, % at 5 µM; KKLEB NF-kB-GFP reporter, GFP fluorescence overnight; AID 588850, 2011;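 active means at least 50% inhibition at 5 µM, scaled per plate between neutral and stimulator controls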;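 further: PAF is a Pseudomonas aeruginosa culture filtrate used as stimulus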
HIF-2a block: HIF-2a reporter inhibitors, primary screen, luminescence, 786-0 RCC cells | 786-0 RCC cells HIF-2a reporter, luciferase luminescence, overnight | inhibition, % at 18.8 µM | hit rate 0.72% among 360,000 | AID 624352, 2012;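 active means inhibition of the luminescence signal of 40% or more relative to plate controls, in a single-dose primary screen at 18.75 µM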
KKLEB cytotox: cytotoxicity in KKLEB CF airway cells, primary screen, cytotoxicity control for CF NF-kB inhibitor project, cell-based, uHTS, fluorescence assay plates | activity change (cytotoxicity), % at 5 µM | hit rate 0.36% among 360,000 | KKLEB CF airway cells viability, ATPlite luminescence, overnight; hits give low values; cells stimulated with P. aeruginosa culture filtrate;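 active means corrected activity change at or below -50% at 5 µM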
TWEAK-Fn14 inh: inhibitors of TWEAK-Fn14 signaling, primary screen, luciferase reporter cells, uHTS | AID 1159606, 2016 | hit rate 2% among 360,000 | inhibition, % at 10 µM | TWEAK-stimulated Fn14 reporter cells, luciferase luminescence, 8 h; in the data active means inhibition above about 50%
TROY signal inh: inhibitors of TROY-driven NF-kB signaling, primary screen, Q293 LMP1-TROYcd cells, NF-kB luciferase, uHTS; inhibition, % at 10 µM; hit rate 0.98% among 360,000; AID 1347056, 2019; Q293 LMP1-TROYcd NF-kB luciferase reporter, 4 h;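 active means compounds whose plate-normalised and pattern-corrected inhibition of the luciferase reporter signal at the single screening dose is 50% or more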
A number is an active result; i = inactive. Rows were chosen to be rich in hits. Some 4% of all compounds tested hit in one or more screens of this group.

SMILES | Peg3 promoter | CF NFkB block | HIF-2a block | KKLEB cytotox | TWEAK-Fn14 inh | TROY signal inh
Cc1ccc(-n2c(C)nnc2SC(C)C(=O)N2CCCC2)cc1 (centres undefined) | i | i | i | i | i | i
COC(=O)Nc1ccc(S(=O)(=O)N(CCO)CCO)cc1 | i | i | i | i | i | i
Nc1nc(=S)c2[nH]cnc2[nH]1 | 63 | i | i | i | i | i
O=C(CNC(=O)c1ccccc1)c1ccccc1 | i | i | i | i | 50 | i
O=C(NCCCN1CCOCC1)c1ccc(Sc2ccc(Br)cc2)c([N+](=O)[O-])c1 | i | i | i | i | i | i
CC(=O)c1ccc(NC(=S)Nc2cccc3ccccc23)cc1 | i | i | i | i | i | 72.4
O=C(Nc1ccc(Oc2ccc(Cl)cc2)c(Cl)c1)c1cc(I)cc(I)c1O | 82 | 66 | i | i | 57 | 72
Cc1cccc(N2CCN(C(=S)Nc3ccc4nc(N5CCN(C)CC5)cc(C)c4c3)CC2C)c1 (centres undefined) | 76 | i | i | i | i | i
Cc1c(NC(=O)c2ccc(C(=O)Nc3c(C)n(C)n(-c4ccccc4)c3=O)cc2)c(=O)n(-c2ccccc2)n1C | i | i | i | i | i | i
CCOC(=O)c1c(NC(C)=O)sc2c1CCC(C=O)=C2Sc1ccccc1 | 99 | i | i | i | i | i
CCOc1ccc(NC(=O)CN(C)C(=O)C(C)N2C(=O)c3ccccc3C2=O)cc1OCC (centres undefined) | i | i | i | i | i | i
Fc1cccc(-c2nnn3c2nc(Cl)c2ccccc23)c1 | 107 | i | i | i | i | i
COc1ccc([N+](=O)[O-])cc1Nc1c2ccccc2nc2ccccc12 | 58 | i | i | i | i | i
CCOc1ccc(C2CC(=O)NC2=O)cc1 (centres undefined) | i | i | i | i | i | i
CCOC(=O)CSc1n[nH]c(NC(=O)c2ccc(F)cc2)n1 | i | i | i | i | 50 | i
Cc1oc(-c2ccc(Cl)cc2)cc1-c1nn2c(-c3ccoc3C)nnc2s1 | i | i | i | i | i | i
COc1ccc(C#Cc2ccc3c(c2)c(=O)c2ccccc2n3C)cc1 | i | i | i | i | i | i
CCOc1ccc(Cl)cc1/C=C1/C(=O)ON=C1C | i | i | i | i | i | i
C=CCc1ccccc1OCCNCCCOC | i | i | i | i | i | i
OCCC1CN(Cc2nc3ccccc3s2)CCN1C1CCCC1 (centres undefined) | i | i | i | i | i | i
O=[N+]([O-])c1cc(S(=O)(=O)N2CCCC2)ccc1N/N=C1/CCCc2ccccc21 | i | i | i | i | 63.5 | i
CCOc1ccc(/C=C2/C(=O)N(c3ccc(OC)cc3)C(=S)N2CC(=O)OC)cc1OCC | i | i | i | i | i | i
COc1ccc(OC)c(/C=N/NC(=O)c2[nH]ncc2Br)c1 | i | i | i | i | i | i
CC(=O)Nc1ccc(-c2nn[nH]n2)cc1 | i | i | i | i | i | i
CC(C)(C)C1=CC(=O)C(=O)C(C(C)(C)C)=C1 | 73 | i | 42 | i | i | i
Cc1ccc(Sc2ncnc(N)c2[N+](=O)[O-])cc1 | i | i | i | i | i | i
O=C(CSc1nnc2ccccn12)NC(=O)Cc1ccccc1 | i | i | i | i | 51.5 | i
